Growth inhibition data for ten molecules are collected here from PubChem BioAssay (NCI).

Experiment [1] in a line: NCI Yeast Anticancer Drug Screen. Data for the rad50 strain (AID 155).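 Note: 0% = growth of vehicle-only cultures of the same strain.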 The note with it: S. cerevisiae rad50 strain growth inhibition, active compounds read high. The method in brief: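 Cells are treated with compound, grown, and their growth is then scored against vehicle-only cultures of the same repair-deficient yeast strain.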
The nature of experiment [2]: NCI Yeast Anticancer Drug Screen. Data for the mec2-1 strain (AID 157). The note with it: S. cerevisiae mec2-1 strain, active compounds read high. A digest of the protocol: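 Readout is yeast growth inhibition, normalised to vehicle-treated controls, in the mec2-1 strain exposed to compound.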
Experiment [3] can be described thus: NCI Yeast Anticancer Drug Screen. Data for the sgs1 mgt1 strain (AID 161).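 Note: 0% = growth of cultures given vehicle only.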 The note with it: S. cerevisiae sgs1 mgt1 strain, active compounds read high. A digest of the protocol: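 Yeast cells carrying a defined DNA-repair defect were exposed to test compounds. Growth inhibition was measured relative to vehicle-treated controls.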
Experiment [4] in a line: NCI Yeast Anticancer Drug Screen. Data for the cln2 rad14 strain (AID 165).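 Note: 0% = growth equal to vehicle treated cultures.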 The note with it: S. cerevisiae cln2 rad14 strain, active compounds read high. The method in brief:
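Relative to vehicle controls, growth inhibition of compound-treated cln2 rad14 yeast was recorded.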

A short description of experiment [5]: NCI Yeast Anticancer Drug Screen. Data for the bub3 strain (AID 167). Conditions: S. cerevisiae bub3 mutant strain, active compounds read high. The method in brief: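 Part of a panel of yeast mutants defective in DNA damage repair or cell cycle regulation. Each strain is grown with compound, and inhibition is calculated relative to solvent-treated cultures.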
The nature of experiment [6]: NCI Yeast Anticancer Drug Screen. Data for the mlh1 rad18 strain (AID 175). The note with it: S. cerevisiae mlh1 rad18 strain growth inhibition, active compounds read high. The method in brief:
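Test agents were incubated with a yeast strain of defined genotype (DNA damage repair defect). Inhibition of growth was derived by comparison with vehicle-exposed cultures.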

Setting [7] is: at 5.0 µM (retest, dose inferred, filed as 0.5).
The mark [8] stands for this setting: at 50.0 µM (retest, dose inferred, filed as 5.0).

The panel holds about 79,000 compounds, 15% with a hit somewhere; the sample as a whole holds those more often. Values without a mark were called inactive. Activity calls are given as the source filed them. Cut-off read from the data, not from the text of the source: active = growth inhibition above about 70%; inactive = the rest.

For the molecule `NC(CSC1(c2ccc(Cl)cc2)c2ccccc2-c2ccccc21)C(=O)O` (stereo not given), the growth inhibition in experiment [1] (setting [7]) was 16%; in experiment [1] (setting [8]) it was 68%; in experiment [1] (at 50.0 µM), 68%; in experiment [2] (setting [7]), 8%; in experiment [2] (setting [8]) it was 51%; in experiment [2] (at 50.0 µM), 61.9%. Moreover, the growth inhibition in experiment [3] (setting [7]) is -1%; in experiment [3] (setting [8]), 22%; in experiment [3] (at 50.0 µM), 35.1%; in experiment [4] (setting [7]), -15%; in experiment [4] (setting [8]), 59%; in experiment [4] (at 50.0 µM) it was 43.8%. Moreover, the growth inhibition in experiment [5] (setting [7]) is 1%; in experiment [5] (setting [8]), 44%; in experiment [5] (at 50.0 µM), 91.2% (active); in experiment [6] (setting [7]), -2%; in experiment [6] (setting [8]), 55%; in experiment [6] (at 50.0 µM), 74.8% (active).

Turning to `COc1ccc(/C=C/C(C)=N/NC(=S)NCC(C)C)cc1`, the growth inhibition was -9% in experiment [1] (setting [7]); 55% in experiment [1] (setting [8]); 15.8% in experiment [1] (at 50.0 µM); -12% in experiment [2] (setting [7]); 47% in experiment [2] (setting [8]); 45% in experiment [2] (at 50.0 µM). The growth inhibition in experiment [3] (setting [7]) was -2%; in experiment [3] (setting [8]), 71% (active); in experiment [3] (at 50.0 µM) it was 75.2% (active); in experiment [4] (setting [7]), -17%; in experiment [4] (setting [8]), 48%; in experiment [4] (at 50.0 µM), 18.4%. The growth inhibition in experiment [5] (setting [7]) is -6%; in experiment [5] (setting [8]) it was 57%; in experiment [5] (at 50.0 µM) it was 88.8% (active); in experiment [6] (setting [7]), 3%; in experiment [6] (setting [8]), 61%; in experiment [6] (at 50.0 µM), 52.5%.

Take `COc1ccc2c(c1)CCCN2CCCCCCCN1CCCCC1`: the growth inhibition in experiment [1] (setting [7]) was 13%; in experiment [1] (setting [8]), 49%; in experiment [1] (at 50.0 µM), 72.5% (active); in experiment [2] (setting [7]) it was 16%; in experiment [2] (setting [8]) it was 34%; in experiment [2] (at 50.0 µM) it was 45.5%. The growth inhibition in experiment [3] (setting [7]) is 26%; in experiment [3] (setting [8]), 73% (active); in experiment [3] (at 50.0 µM), 77.1% (active); in experiment [4] (setting [7]), 22%; in experiment [4] (setting [8]), 58%; in experiment [4] (at 50.0 µM) it was 90.2% (active). For the same molecule, the growth inhibition in experiment [5] (setting [7]) is 34%; in experiment [5] (setting [8]), 64%; in experiment [5] (at 50.0 µM) it was 83.5% (active); in experiment [6] (setting [7]) it was 32%; in experiment [6] (setting [8]), 73% (active); in experiment [6] (at 50.0 µM) it was 63.1%.

As for `COc1ccc(C(=O)NCCN2CCN3Cc4[nH]c5ccccc5c4CC3C2)cc1` (stereo not given), the growth inhibition is -1% in experiment [1] (setting [7]); 3% in experiment [1] (setting [8]); 1.65% in experiment [1] (at 50.0 µM); -2% in experiment [2] (setting [7]); -5% in experiment [2] (setting [8]); 1.85% in experiment [2] (at 50.0 µM). Besides, the growth inhibition was -8% in experiment [3] (setting [7]); 8% in experiment [3] (setting [8]); -6.4% in experiment [3] (at 50.0 µM); -5% in experiment [4] (setting [7]); -2% in experiment [4] (setting [8]); -17.6% in experiment [4] (at 50.0 µM). The growth inhibition in experiment [5] (setting [7]) is -5%; in experiment [5] (setting [8]) it was 1%; in experiment [5] (at 50.0 µM), -5.05%; in experiment [6] (setting [7]) it was -11%; in experiment [6] (setting [8]), -3%; in experiment [6] (at 50.0 µM), 11.7%.

With `Oc1c(Cl)c(Cl)c(O)c2c1CCCC2`, the growth inhibition in experiment [1] (setting [7]) is 46%; in experiment [1] (setting [8]), 98% (active); in experiment [1] (at 50.0 µM), 99.3% (active); in experiment [2] (setting [7]), 67%; in experiment [2] (setting [8]) it was 99% (active); in experiment [2] (at 50.0 µM) it was 99.5% (active). For the same molecule, the growth inhibition in experiment [3] (setting [7]) is 69%; in experiment [3] (setting [8]) it was 99% (active); in experiment [3] (at 50.0 µM), 99.2% (active); in experiment [4] (setting [7]) it was 14%; in experiment [4] (setting [8]) it was 99% (active); in experiment [4] (at 50.0 µM), 98.9% (active). The growth inhibition was 65% in experiment [5] (setting [7]); 98% (active) in experiment [5] (setting [8]); 99.5% (active) in experiment [5] (at 50.0 µM); 78% (active) in experiment [6] (setting [7]); 99% (active) in experiment [6] (setting [8]); 99.4% (active) in experiment [6] (at 50.0 µM).

With `CC(=O)C1=C(C)O/C(=C/c2ccc(Cl)cc2)C1=O`, the growth inhibition in experiment [1] (setting [7]) is 27%; in experiment [1] (setting [8]), 94% (active); in experiment [1] (at 50.0 µM), 49.5%; in experiment [2] (setting [7]) it was 28%; in experiment [2] (setting [8]) it was 99% (active); in experiment [2] (at 50.0 µM), 32%. For the same molecule, the growth inhibition in experiment [3] (setting [7]) was 34%; in experiment [3] (setting [8]) it was 99% (active); in experiment [3] (at 50.0 µM) it was 85.7% (active); in experiment [4] (setting [7]), 34%; in experiment [4] (setting [8]), 90% (active); in experiment [4] (at 50.0 µM), 79% (active). For the same molecule, the growth inhibition in experiment [5] (setting [7]) is 31%; in experiment [5] (setting [8]) it was 99% (active); in experiment [5] (at 50.0 µM), 83.2% (active); in experiment [6] (setting [7]) it was 34%; in experiment [6] (setting [8]), 98% (active); in experiment [6] (at 50.0 µM) it was 91.8% (active).

Turning to `CC1CCC(C(O)(C(=O)O)C2CCC(C)CC2)CC1` (stereo not given), the growth inhibition in experiment [1] (setting [7]) was 23%; in experiment [1] (setting [8]), 30%; in experiment [1] (at 50.0 µM) it was 37.9%; in experiment [2] (setting [7]), 26%; in experiment [2] (setting [8]) it was 39%; in experiment [2] (at 50.0 µM) it was 19.3%. Besides, the growth inhibition was 34% in experiment [3] (setting [7]); 61% in experiment [3] (setting [8]); 10.2% in experiment [3] (at 50.0 µM); 78% (active) in experiment [4] (setting [7]); 57% in experiment [4] (setting [8]); 47.6% in experiment [4] (at 50.0 µM). Besides, the growth inhibition in experiment [5] (setting [7]) was 25%; in experiment [5] (setting [8]), -73%; in experiment [5] (at 50.0 µM), 49.1%; in experiment [6] (setting [7]), 15%; in experiment [6] (setting [8]), 23%; in experiment [6] (at 50.0 µM) it was 49.7%.

Take `O=C(CSc1nnc(Cc2ccccc2)o1)Nc1ccc(Cl)cc1`: the growth inhibition in experiment [1] (setting [7]) was -20%; in experiment [1] (setting [8]), 87% (active); in experiment [1] (at 50.0 µM), 16.1%; in experiment [2] (setting [7]), -5%; in experiment [2] (setting [8]), 54%; in experiment [2] (at 50.0 µM), 15.2%. Besides, the growth inhibition was -1% in experiment [3] (setting [7]); 80% (active) in experiment [3] (setting [8]); 48.6% in experiment [3] (at 50.0 µM); 18% in experiment [4] (setting [7]); 79% (active) in experiment [4] (setting [8]); 35% in experiment [4] (at 50.0 µM). Also, the growth inhibition was 4% in experiment [5] (setting [7]); 91% (active) in experiment [5] (setting [8]); 26.2% in experiment [5] (at 50.0 µM); -5% in experiment [6] (setting [7]); 91% (active) in experiment [6] (setting [8]); 28.8% in experiment [6] (at 50.0 µM).

Take `CCN(CC)CCCNc1ccc([N+](=O)[O-])c2nc3ccc(OC)cc3c(N)c12`: the growth inhibition was -13% in experiment [1] (setting [7]); 62% in experiment [1] (setting [8]); 44.2% in experiment [1] (at 50.0 µM); -20% in experiment [2] (setting [7]); 27% in experiment [2] (setting [8]); -5.3% in experiment [2] (at 50.0 µM). Further, the growth inhibition in experiment [3] (setting [7]) was -7%; in experiment [3] (setting [8]), 44%; in experiment [3] (at 50.0 µM), 79.2% (active); in experiment [4] (setting [7]), 2%; in experiment [4] (setting [8]), 31%; in experiment [4] (at 50.0 µM) it was 19.6%. Besides, the growth inhibition was -11% in experiment [5] (setting [7]); 54% in experiment [5] (setting [8]); 13.6% in experiment [5] (at 50.0 µM); -39% in experiment [6] (setting [7]); 74% (active) in experiment [6] (setting [8]); 62% in experiment [6] (at 50.0 µM).

Turning to `CCc1nc2ccc(N=NN(C)C)cc2[nH]1`, the growth inhibition in experiment [1] (setting [7]) was 21%; in experiment [1] (setting [8]), 73% (active); in experiment [1] (at 50.0 µM), 84.5% (active); in experiment [2] (setting [7]), 19%; in experiment [2] (setting [8]), 80% (active); in experiment [2] (at 50.0 µM), 92% (active). For the same molecule, the growth inhibition in experiment [3] (setting [7]) is 18%; in experiment [3] (setting [8]) it was 96% (active); in experiment [3] (at 50.0 µM), 74.2% (active); in experiment [4] (setting [7]), 22%; in experiment [4] (setting [8]) it was 87% (active); in experiment [4] (at 50.0 µM) it was 88.1% (active). For the same molecule, the growth inhibition in experiment [5] (setting [7]) is 18%; in experiment [5] (setting [8]), 97% (active); in experiment [5] (at 50.0 µM), 88.5% (active); in experiment [6] (setting [7]) it was 24%; in experiment [6] (setting [8]), 91% (active); in experiment [6] (at 50.0 µM), 91.3% (active).
